The whole screen tested about 96,000 compounds, of which about 19,000 (20%) were called active.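 The calls were made as follows: active = blocking of liver enzyme CYP2C9 beyond about 50% at 5 µM (limit read from the data); inactive = the rest.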 These entries were drawn from the full list.
These molecules were tested against Cytochrome P450 2C9 (Homo sapiens) (UniProt P11712) (assay: blockers of cytochrome P450 2C9 activity – biochemical, luminescence, ADME assay, primary screen (AID 777)). Conditions: CYP2C9 Supersomes, luciferin-H conversion, at 5 µM, hits give high values.
Sequence of Cytochrome P450 2C9 (Homo sapiens) (P11712 whole entry, looked up): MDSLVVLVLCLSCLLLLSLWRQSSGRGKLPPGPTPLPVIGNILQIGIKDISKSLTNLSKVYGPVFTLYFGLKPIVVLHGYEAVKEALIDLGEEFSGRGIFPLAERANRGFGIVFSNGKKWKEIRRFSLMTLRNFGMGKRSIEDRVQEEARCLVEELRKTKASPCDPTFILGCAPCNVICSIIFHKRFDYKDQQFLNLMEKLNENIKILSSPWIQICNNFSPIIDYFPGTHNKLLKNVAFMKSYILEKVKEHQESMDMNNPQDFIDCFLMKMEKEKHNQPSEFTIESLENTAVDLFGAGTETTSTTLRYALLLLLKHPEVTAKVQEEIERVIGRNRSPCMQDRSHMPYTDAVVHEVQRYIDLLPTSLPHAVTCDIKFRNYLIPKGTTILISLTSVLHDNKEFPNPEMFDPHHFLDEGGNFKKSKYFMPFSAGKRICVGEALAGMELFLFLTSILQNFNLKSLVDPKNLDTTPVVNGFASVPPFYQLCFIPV

inhibition, active:
CC(C)CCNC(=O)CC1C(=O)N(Cc2ccccc2)C(C)c2nc3ccccc3n21 (stereo not drawn) 68.6%
O=C(NCc1cccnc1)c1ccc(CS(=O)(=O)c2ccc(Br)cc2)o1 95.6%
Cc1cccc(NC(=O)CSc2nnc(CCCCCNC(=O)OC(C)(C)C)o2)c1C 67.6%
COC(=O)c1ccccc1NC(=O)CN(Cc1ccc(Cl)cc1)S(C)(=O)=O 55.5%
Cc1ccc(S(=O)(=O)Nc2nc3ccccc3nc2N2CCc3ccccc3C2)cc1 96%
O=C1c2ccccc2C(Nc2ccc3c(c2)OCCO3)N1Cc1ccco1 (stereo not drawn) 64%
COC(=O)c1ccc(NC(=O)CN(c2ccc(C)cc2)S(=O)(=O)c2c(C)n[nH]c2C)cc1 91.4%
O=C(/C=C/NNC(=O)c1cccc(Br)c1)c1ccccc1 76.7%
Cc1nc(SCC(=O)N2CCc3ccccc3C2)c2c(C)c(C)sc2n1 55.9%
O=C(OCC(O)C(O)COC(=O)c1ccccc1)c1ccccc1 (stereo not drawn) 57.1%
CCCc1cc(=O)[nH]c(SCc2ccc(C#N)cc2)n1 60.3%
CCN(CC)S(=O)(=O)c1ccc(NC(=O)CN(c2cccc(F)c2)S(C)(=O)=O)cc1 97.6%

inhibition, inactive:
CCOC(=O)C1CCN(C(=O)CC2C(=O)N(Cc3ccccc3)C(C)c3nc4ccccc4n32)CC1 (stereo not drawn) -0.5%
CCC(=O)NCCc1nc2ccccc2n1CC 29.6%
COc1ccccc1/C=C/C1=NC(=C\N(C)C)/C(=O)O1 -6.3%
O=C(Nc1c(Cl)cccc1Cl)C1CCC1 0.8%
CCCn1nnnc1NC(=O)COc1ccc(Cl)cc1C 46.7%
COc1ccc(N2CC(C)Cn3c2nc2c3c(=O)n(Cc3ccccc3F)c(=O)n2C)c(OC)c1 (stereo not drawn) -4.7%
Cc1cc(C(=O)O)c(S(C)(=O)=O)s1 -5.1%
COc1ccc(C(CC(=O)O)NC(=O)Cc2ccccc2)cc1 (stereo not drawn) -10.6%
COc1ccc(SCc2noc(C(=O)NCC3CCCO3)c2C(=O)O)cc1 (stereo not drawn) 20.1%
COC(=O)C1=C(N)Oc2cc(C)oc(=O)c2C1c1cccnc1 (stereo not drawn) 37.9%
CSCCC(Nc1nc2ccccc2s1)C(=O)O (stereo not drawn) 25.8%
COc1cc(SC)ccc1C(=O)NCCOc1ccccc1Cl 28.9%
Cc1cc(C)cc(OCC(=O)NNC(=O)c2cc3ccccc3oc2=O)c1 -15.8%
COc1cc(NS(=O)(=O)c2ccc(NC(C)=O)cc2)cc(OC)c1 43.7%
O=C(NCc1ccc(Cl)cc1)c1cc(=O)nc2sc(-c3ccccc3)nn12 2.9%
O=C(CN1C(=O)COc2ccccc21)NCCN1CCc2ccccc2C1 25%
C=CCOc1cccc(CNn2cn[nH]c2=S)c1 -16.1%
O=C(Nc1nn(Cc2ccccc2F)cc1Br)c1cccs1 8%
CN(CCCNC(=O)CN1C(=O)CC(C)(C)S(=O)(=O)c2ccccc21)C1CCCCC1 9.9%
CC(=O)N(Cc1cccs1)C1CCOC(C)(C)C1 (stereo not drawn) 9.1%
CCS(=O)(=O)NCCc1ccc(OC)c(OC)c1 0.1%
O=C(N1CCOCC1)N1CCOCC1 -8.2%
COc1ccc(/C=C(\NC(=O)c2ccc(OC)c(OC)c2)C(=O)NCCc2c[nH]c3ccccc23)cc1 42.3%
ONC(=Nc1ccc(Cl)cc1)c1ccccc1Cl 40.4%
O=C(Cc1ccc(S(=O)(=O)N2CCCC2)s1)NC1CCCCCC1 35.1%
CS(=O)(=O)N(CC(=O)Nc1ccc(F)cc1F)c1cccc([N+](=O)[O-])c1 13.3%
Cc1ccn2cc(C(=O)NC3CCN(Cc4ccccc4)CC3)nc2c1 16.4%
CSc1ncccc1C(=O)OCC(=O)N1CCOCC1 -8%
Cc1ccc(NC(=S)Nc2ncccc2C)c(C)c1 -26.1%
O=C(Cc1nn[nH]n1)NCCC1=CCCCC1 -1.8%
CCOc1ccc(OCc2ccc(C(=O)Nc3cccc(C)n3)o2)cc1 40.9%
COc1ccc(-n2nnnc2SCC(=O)Nc2ccccc2)cc1 -7.3%
Cc1nc2cc(NC(=O)NCc3ccccc3)ccc2o1 -5.6%
CCN(CC)S(=O)(=O)c1ccc2[nH]cc(C(=O)NCCc3ccccc3)c(=O)c2c1 22.4%
CC1(C)CC(=O)C=C(NCCCNC2CCCCC2)C1 1%
COc1cccc(C2/C(=C(/O)c3ccc(F)cc3)C(=O)C(=O)N2CCN(C)C)c1 (stereo not drawn) -22.1%
O=C(Nc1ccc2ccccc2c1)Nc1ccc2snnc2c1 19.3%
Cc1c(NC(=O)C(C)OC(=O)c2cc3c4ccccc4n(C)c3s2)c(=O)n(-c2ccccc2)n1C (stereo not drawn) -4.5%
CC1CC(C)CN(S(=O)(=O)c2cccc(C(=O)N3C(=O)c4cccc(N)c4C3=O)c2)C1 (stereo not drawn) 13.8%
CC(C)(C)OC(=O)c1c(N)n(CCCN2CCCC2=O)c2nc3ccccc3nc12 -1.7%
O=C(CNC(=O)c1ccco1)OCC(=O)c1ccccc1 -2.5%
O=C(CN1C(=O)C2C3C=CC(C3)C2C1=O)NCCc1ccccc1Cl (stereo not drawn) 17.1%
Cn1c(CNC(=O)C(C)(C)C)nc2ccccc21 -13.1%
O=C(NCCN1CCOCC1)[C@H](Cc1ccccc1)N1C(=O)c2ccccc2C1=O -32.6%
Cc1cccc(-n2ncc3c(N4CCc5ccccc54)ncnc32)c1 -9.6%
c1ccc(-n2ncc(-c3nn[nH]n3)n2)cc1 46.2%
O=C1NC(c2cc3c(cc2Cl)OCO3)Oc2ccccc21 (stereo not drawn) 26.5%
CC1(C)Cc2ccccc2-c2nnc(-c3cccc(O)c3)n21 -7.5%
Cc1ccc2cc(CCNC(=O)c3ccc4c(c3)OCO4)c(=O)[nH]c2c1 31.9%
O=C(c1ccccc1)c1cccn1CC(=O)N1CCN(c2ccc(F)cc2)CC1 -62.9%
COCCn1c(-c2ccc(OC)c(OC)c2)nc2ccccc21 -20%

From PubChem BioAssay AID777 (Sanford-Burnham Center for Chemical Genomics, 2007)
